The panel holds about 83,000 compounds, 20% with a hit somewhere; the sample as a whole holds those more often.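 In brief: 96-well plates, 48 h treatment, single concentration, percent growth endpoint.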 Unmarked numbers belong to inactive results. Activity calls are given as the source filed them. Rule for the calls: active = growth percent below 10; inactive = the rest.
Columns and labels:
Experiment in all cases: NCI-60 one-dose screen, 48 h (100 = growth as untreated, 0 = no growth, -100 = all killed)
Settings in all cases: 10 µM unless noted
[1] = system: HCT-15 colon
[2] = system: HT29 colon
[3] = system: SNB-75 CNS
[4] = system: SNB-19 CNS
[5] = system: U251 CNS
[6] = system: PC-3 prostate
[7] = system: SK-MEL-5 melanoma
[8] = system: UACC-62 melanoma
[9] = system: LOX IMVI melanoma
[10] = system: SK-MEL-28 melanoma

Compound	growth [1]	growth [2]	growth [3]	growth [4]	growth [5]	growth [6]	growth [7]	growth [8]	growth [9]	growth [10]
CC(C)N(Cc1ccccc1)c1c(Cl)ssc1=O	108%	100%	113%	101%	102%	95.9%	104%	93.1%	96.3%	101%
CC(C)N(Cc1ccccc1)c1c(S)ssc1=S	10.4%	3.11% (active)	-2.3% (active)	20.9%	5.51% (active)	1.17% (active)	-75.9% (active)	34.1%	10.1%	21.8%
CSc1nc(Nc2ccc(S(=O)(=O)Nc3ccon3)cc2)c(C#N)c(-c2ccc(Cl)cc2)n1	87.9%	101%	102%	101%	88.2%	109%	97.4%	107%	62.3%	118%
C[C@]12CCC(=O)C=C1CC[C@H]1[C@@H]3C[C@@H](O)[C@](O)(C(=O)CO)[C@@]3(C)C[C@H](O)[C@@]12F	102%	103%	108%	99.9%	109%	95.3%	101%	98%	96%	107%
O=C(/C=C/c1c(-c2ccccc2)[nH]c2ccccc12)S(=O)(=O)c1ccccc1	38.1%	34%	84.5%	82.4%	76.5%	36.5%	37.4%	39.1%	56.5%	72.5%
C[C@@H]1[C@H]2[C@H](C=C3[C@@H]4CC[C@H]5Cc6nc7c(nc6C[C@]5(C)[C@H]4C[C@@H](O)[C@@]32C)C[C@@H]2CC[C@H]3C4=C[C@@H]5O[C@@]6(CC[C@](C)(CO)O6)[C@@H](C)[C@@]5(O)[C@@]4(C)[C@H](O)C[C@@H]3[C@@]2(C)C7)O[C@]12CCC(C)(C)O2	11.2%	-14.6% (active)	-9.04% (active)	25.1%	7.53% (active)	-32% (active)	0.934% (active)	-0.259% (active)	3.2% (active)	40.8%
Cc1ccc(/C=C(/C#N)n2nnc3ncccc32)cc1	2.19% (active)	6.53% (active)	-2.77% (active)	56.7%	40.4%	22.3%	12.5%	22.1%	4.54% (active)	28.3%
COc1ccc2c(c1)[n+](=O)c(/C=C/C(=O)c1cc(OC)c(OC)c(OC)c1)c(C)n2[O-]	11%	47%	68.7%	97%	53.7%	55.2%	93.4%	63.8%	51.3%	71.6%
CCOc1cc(/C=C/C(=O)C(C(=O)/C=C/c2ccc(OC(=O)CNc3nc4ccccc4[nH]3)c(OCC)c2)C(=O)CNc2nc3ccccc3[nH]2)ccc1OC(=O)CNc1nc2ccccc2[nH]1	-41% (active)	-100% (active)	-18.1% (active)	25.1%	-61.5% (active)	3.12% (active)	-86.6% (active)	-61.4% (active)	-98.5% (active)	-29.6% (active)
COC(=O)c1cc2oc(/C=N\NC(=O)c3cc4oc(C)c(C)c4[nH]3)cc2[nH]1	108%	111%	112%	102%	100%	72%	108%	115%	107%	110%
Cc1nn2c(/C=C3/C(=O)Nc4cc(Cl)ccc43)c(-c3ccccc3)nc2s1	37.8%	36.6%	-20.2% (active)	54%	-19.9% (active)	51.1%	-24.7% (active)	-25.4% (active)	-33.3% (active)	-49.4% (active)
COc1ccc(NS(=O)(=O)N2CCCCC2)cc1	115%	102%	115%	96.4%	111%	91.8%	97.1%	82.5%	100%	123%
Fc1ccccc1C1c2ccccc2-c2nccn21 (stereo not given)	99.2%	100%	98.2%	100%	98.8%	87.3%	97%	89%	98.1%	109%
O=[N+]([O-])c1ccc(N=Nc2c(Cl)cc(O)cc2Cl)cc1	-25.7% (active)	8.53% (active)	-10.4% (active)	20.1%	10%	8.4% (active)	-58.7% (active)	-44.1% (active)	-12.7% (active)	5.72% (active)
OC(c1ccccc1)C(NCc1ccccc1)c1ccccc1 (stereo not given)	108%	103%	91%	87.8%	102%	79.9%	108%	90.3%	85.5%	101%
CCN(CC)CCOCC[C@H]1CC[C@H]2[C@@H]3[C@H](C)Cc4cc(OS(N)(=O)=O)ccc4[C@H]3CC[C@]12C	-37% (active)	-63.8% (active)	-42.7% (active)	-94.4% (active)	-71% (active)	-88.8% (active)	-90.4% (active)	-79.7% (active)	-65% (active)	-91.1% (active)
O=Cc1ccccc1C(=O)O	103%	100%	99.4%	107%	96.9%	96.1%	101%	100%	101%	106%
O=C1NC(=O)/C(=C\c2ccco2)S1	100%	114%	97.7%	101%	101%	101%	99.9%	91.7%	91.5%	113%
CC1CN(C2CCCCC2)C(=O)NC1=O (stereo not given)	104%	105%	93.4%	97.4%	110%	94%	105%	87.5%	101%	116%
O=C1/C(=C\c2coc3ccccc3c2=O)c2ccccc2N1c1c(Cl)cccc1Cl	24.7%	47.6%	62.7%	62.6%	36%	31.8%	20.3%	36.6%	37.1%	47.3%
CCOC(=O)C(C(=O)OCC)C1CCCCC1	99%	102%	87.6%	102%	86%	94.3%	109%	99.2%	110%	106%
COc1ccc2nc(-c3ccc(Cl)cc3)cc(-c3nnc(SCC(=O)Nc4ccc(C(C)=O)cc4)n3-c3ccccc3)c2c1	101%	78.6%	81%	105%	101%	87.3%	103%	97.7%	105%	107%
COc1cc(-c2n[nH]nc2-c2ccccn2)cc(OC)c1OC	76.8%	112%	88.1%	94.8%	106%	82.1%	102%	87.3%	98.5%	120%
NC(=O)NS(=O)(=O)c1ccc(N2N=C(C(F)(F)F)CC2c2cc(C(F)(F)F)cc(C(F)(F)F)c2)cc1 (stereo not given)	62.9%	70.4%	68.1%	85%	74.6%	16.2%	75.5%	82.7%	78.6%	84.8%
O=C(O)c1ccc2cccnc2c1O	7.1% (active)	10.9%	23%	12.7%	8.23% (active)	1.21% (active)	0.767% (active)	0.979% (active)	3.31% (active)	44.6%
O=C1C(=O)/C(=C/c2ccccc2)CCCCCC/C1=C/c1ccccc1	32.2%	-25.6% (active)	68%	67.9%	11%	55.4%	88.2%	79.6%	-73.5% (active)	94.9%

Source: PubChem BioAssay (NCI)
